# Source: PubChem
# TbPYK inhibitor: T. brucei pyruvate kinase inhibition. Q57TT1. Potency, µM (doses to about 76.8 µM), without a hit: top-dose activity, negative = inhibition, hits mostly inhibitors. TbPYK enzyme, Kinase-Glo Plus ATP luminescence, 45 min. 410,000 compounds, 0.12% hits. AID 624173; further: potency means the concentration at half of the fitted maximal effect; on the % scale 0 is the no-effect control and ±100 the full control effect; nearly all actives have a fitted effect of over 50% in size
#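 Luminescent Kinase-Glo Plus end-point after 45 min room-temperature reaction of T. brucei pyruvate kinase started with 130 uM ADP (final). Buffer TEA 50 mM pH 7.2 with KCl, MgCl2, BSA, Tween-20; titration-based qHTS with fitted concentration-effect curves.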
# FBPA Giardia inh: blocks Giardia fructose-bisphosphate aldolase activity; A8B2U2; purified Giardia FBPA; Potency, µM (series often up to 59.6 µM), inactives show at the top dose activity, negative = inhibition, hits mostly inhibitors; 290,000 compounds, 0.71% hits; AID 2451; further: potency means the concentration at half of the fitted maximal effect; on the % scale 0 is the no-effect control and ±100 the full control effect; nearly all actives have a fitted effect of over 55% in size
# Target sequence (A8B2U2 whole entry, looked up): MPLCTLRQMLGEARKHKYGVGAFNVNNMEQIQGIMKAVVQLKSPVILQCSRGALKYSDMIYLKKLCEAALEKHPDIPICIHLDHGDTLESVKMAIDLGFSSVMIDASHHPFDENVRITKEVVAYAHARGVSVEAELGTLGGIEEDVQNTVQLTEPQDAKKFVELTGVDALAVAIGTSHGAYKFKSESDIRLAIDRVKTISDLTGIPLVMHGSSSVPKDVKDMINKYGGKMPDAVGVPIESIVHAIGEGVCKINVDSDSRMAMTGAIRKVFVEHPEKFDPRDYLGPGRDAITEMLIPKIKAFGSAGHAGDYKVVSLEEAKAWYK
#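 Giardia FBPA (40 nM reagent) was preincubated 10 min at RT with compound (up to 57.5 uM final), then substrate plus GAPDH/TPI/NAD/arsenate coupling system with diaphorase/resazurin was added; resorufin fluorescence (525/598 nm) was read after 20 min.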
# Cycloheximide cs: affects cycloheximide protein synthesis inhibition readout, counter-screen | 300,000 compounds, 12% hits | cell reporter, cycloheximide protein synthesis inhibition counterscreen | max response, % | AID 2314; in the data active means max response mostly above about 13%, no sharp cut-off; inactive means mostly below about 14%; further: read at 38.3 µM for the half of the compounds with a filed dose; 0% is about no effect
# Shiga inhibitor: blocks Shiga toxin action in Vero cells; inhibition, % at 38.7 µM; Vero cells, Shiga toxin protein synthesis inhibition reporter; 290,000 compounds, 9.2% hits; in the data active means inhibition mostly above about 28%, no sharp cut-off; inactive means mostly below about 43%; further: 0% is about no effect
# LmPK inh: LmPK (Leishmania mexicana) enzyme inhibition. Q27686. purified LmPK, Kinase-Glo ATP luminescence, 1 h. Potency, µM (highest dose often 57.5 µM), for inactives: at the top dose activity change, negative = inhibition, most hits filed as inhibitors. 290,000 compounds, 0.37% hits. AID 1721; further: potency means the concentration at half of the fitted maximal effect; on the % scale 0 is the no-effect control and ±100 the full control effect
#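 Purified LmPK (0.1 nM) converted ADP (0.1 mM) to ATP with PEP (0.5 mM) in imidazole buffer pH 7.2 with KCl and MgCl2, 1 h at room temperature. ATP was read by Kinase-Glo luminescence; data normalized to uninhibited and no-enzyme controls.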
# RE007 growth inh: less growth of the S. pombe RE007 Vpr strain. S. pombe RE007 Vpr strain, BacTiter-Glo ATP luminescence, 24 h. Potency, µM (doses to about 92.2 µM), for the others: top-dose activity change, negative = less growth, actives largely listed as inhibitors. 360,000 compounds, 0.21% hits. AID 651644; active means well fitted falling curve with a large enough effect; inconclusive means small, poorly fitted or top-dose-only effect; inactive means no such curve, though single readings can be large or run the other way; further: potency means the concentration at half of the fitted maximal effect; on the % scale 0 is the no-effect control and ±100 the full control effect; nearly all actives have a fitted effect of over 50% in size
#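 Fission yeast strain RE007, carrying one chromosomally integrated HIV-1 vpr copy, was seeded at OD 0.01 in PMG+AL medium with 23 nL pinned compound. After 24 h at 30 °C and 99% humidity, viability was read by BacTiter-Glo luminescence.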
# * = called active by the depositor; u = inconclusive; x = not tested or not shown; + = active, no number; ! = not active in a repeat; [ ] = another dose, or the depositor's remark. The entries come from a sample that favours hits as a whole. Unless noted, the call rests on the fitted dose curve; in most records, active means well fitted curve in the direction sought with a large enough effect; inconclusive means small, poorly fitted or top-dose-only effect, or another doubt; inactive means no such curve, though single readings can be large; an effect the other way counts as inactive or inconclusive.
SMILES,TbPYK inhibitor,FBPA Giardia inh,Cycloheximide cs,Shiga inhibitor,LmPK inh,RE007 growth inh
N/C(=N/OC(=O)c1ccccc1Cl)c1nonc1N,u,-6%,38*,90*,1%[11.5 µM],28µM*
Cc1[nH]c2ccccc2c1C(=O)C(=O)Nc1ccc2c(c1)OCCO2,11%,x,34*,96*,0%,-6%
O=C(NCCOCCn1c(=O)oc2ccccc21)Nc1cccc(Cl)c1,-8%,x,x,x,x,x
COc1ccc(-c2nc(CN(CC3CCC(=O)N3)C(C)C)c(C)o2)c(C)c1C (stereo not drawn),1%,0%,25*,87*,0%,-24%
NC(c1csc(Nc2ccc(C(=O)c3ccccc3)cc2)n1)c1ccccc1Cl (stereo not drawn),4%,x,x,x,x,-5%[18.4 µM]
COc1ccccc1Nc1ccc(NC(=O)c2cccc([N+](=O)[O-])c2C)cc1,-6%,-3%,30*,55*,3%,-20%
CCc1ccc(C(c2ccccc2)c2c[nH]c3ccc(C)cc23)s1 (stereo not drawn),-13%,x,x,x,x,x
Cc1c(CC(=O)N[C@@H](C)C(=O)O)c(=O)oc2cc3c(cc12)CCC(C)(C)O3,3%,-3%,-1,-6,0%,6%
COc1ccccc1NC(=O)Nc1ccc2c(c1)nnn2C,-15%,-19%,57*,50*,4%,0%
COc1ccccc1C1=NC(c2ccc(C)cc2)N=C1C (stereo not drawn),9%,0%,39*,131*,1%,-14%
COc1cc2[nH]c3c(Cl)ncnc3c2cc1OC,-13%,-26%,-2,-14,-1%,5%
COc1ccc(-c2nc3c(C#N)c[nH]n3c2NC2CCCC2)cc1,-10%,x,x,x,x,x
O=C(/C=C/c1ccccc1[N+](=O)[O-])Nc1ccc(S(=O)(=O)Nc2ncccn2)cc1,1%,-29%,1,3,1%,-21%
COC(=O)CCC(C)C1CCC2C3CCC4CC(O)CCC4(C)C3CC(O)C12C (stereo not drawn),1%,x,x,x,x,-20%
CCCc1nc2oc3ccccc3c(=O)c2c(=O)n1-c1ccccc1,-10%,1%,33*,55*,5%,-17%
O=C(Nc1nnc(-c2ccccc2Cl)o1)c1nc2ccccc2s1,1%,u,14*,22*,1%,-8%
COc1ccc(NS(=O)(=O)c2ccc3nc(COc4ccc(Cl)c(C)c4)[nH]c3c2)cc1,-17%,-1%,-4,-38,7%,-3%
N#Cc1ccccc1OCC(=O)NC(=O)NCc1ccco1,2%,0%,26*,57*,-1%,-4%
Cc1c(Cl)cccc1Nc1nc(N)nc(CSc2nc3ccccc3s2)n1,2%,0%,1,-6,-3%,-4%
CC(C)Cc1cc(C(=O)NCc2cccnc2)no1,0%,3%,25*,13,10%,-4%
COc1ccc(N2CCN(S(=O)(=O)CCNC(=O)c3ccc(C(F)(F)F)cc3)CC2)cc1,6%,x,x,x,x,x
Cc1nc2cc(-c3ccc(Cl)cc3)nn2c(C)c1CCC(=O)N1CCN(c2ccccc2)CC1,-1%,x,x,x,x,x
Cc1c(Cl)cccc1NC(=S)NCc1cccn1C,-26%,2%,52*,-9,-2%,-2%
C(=NN=Cc1c[nH]c2ccccc12)c1c[nH]c2ccccc12,4%,x,x,x,x,-19%
COCCN(C(=O)Nc1ccccc1)c1ccccc1,6%,0%,5,49,1%,-13%
SMILES,TbPYK inhibitor,FBPA Giardia inh,Cycloheximide cs,Shiga inhibitor,LmPK inh,RE007 growth inh
CN(C(=O)CN1CCN(c2cc(-c3cccc4oc5ccccc5c34)ncn2)CC1)c1ccccc1,1%,x,x,x,x,-2%
COc1ccc(S(=O)(=O)N2CCCCC2)cc1NC(=O)c1ccc2ccccc2n1,5%,-2%,14,-7,2%,-10%
Cc1ccc(C(=O)/C=C/c2ccccc2[N+](=O)[O-])cc1,2%,-12%,28*,39,-3%,3%
CC(=O)Nc1c2c(nn1-c1ccccc1C)CS(=O)(=O)C2,-10%,5%,3,-3,2%,0%
CCN(CC)c1ccc(/C=c2\sc3nc4ccccc4n3c2=O)c(O)c1,-28%,-1%,19,38*,0%,1%
O=C(Nc1ccc(N2CCCC2)cc1)c1ccccc1[N+](=O)[O-],2%,-2%,19*,80,4%,-3%
COc1ccc(Cc2nc3ccc(C(=O)N4CCC(C(N)=O)CC4)cc3o2)cc1,-1%,x,x,x,x,1%
CNC(=O)[C@H](C)[C@H]1C[C@]1(C)[C@H](NC(=O)OCc1ccccc1)c1ccccc1,x,2%,x,x,x,x
NC(=O)c1ccc(NC(=O)CCc2nc3ccccc3s2)cc1,1%,-9%,12*,17,-2%,-4%
Cc1ccc(CN2C(=O)CCC2C(=O)NCCN(CC(C)C)CC(C)C)cc1 (stereo not drawn),3%,-7%,26*,35,3%,1%
COc1ccc(NC(=O)CC(C)c2ccccc2)c([N+](=O)[O-])c1 (stereo not drawn),-12%,-9%,19*,24,0%,-19%
O=C(CCCSc1nc2ccccc2s1)NCc1ccco1,-1%,0%,16*,81,7%,-10%
Cc1cc(C)nc(NC(=O)/C=C/c2ccccc2Cl)n1,-10%,10%,45*,70*,-9%,-9%
COc1ccc(O)c(C(=O)c2cnn(C(=O)c3ccc(C)cc3)c2)c1,3%,x,x,x,x,27%
Cc1ccsc1/C=N/NC(=S)NCc1ccccc1,-6%,16%,21,13,-4%,3%
CCC(=O)c1ccc(OCc2ccccc2)c(OC)c1,-2%,2%,43*,88*,0%,5%
Nc1ncnc2c1ncn2-c1ccccc1Cl,2%,x,x,x,x,7%
COc1cc(CN(C(=O)c2cc3ccccc3oc2=O)C2CCS(=O)(=O)C2)cc(OC)c1OC (stereo not drawn),-9%,2%,28*,30,0%,-2%
O=C1C=C(NCc2ccccc2)c2ccccc2C1=O,3%,1.3µM*,56*,81*,-1%,u
CC1CN(C(=O)c2ccc(COc3ccccc3Cl)o2)CC(C)O1 (stereo not drawn),4%,3%,2,-3,-2%,-25%
COC(=O)[C@@]1(Cc2ccccc2)[C@H]2c3cc(C(=O)N4CCCC4)n(Cc4ccccn4)c3C[C@H]2CN1C(=O)c1ccccc1,x,-1%,x,x,x,x
Cc1ccc2cc(NC(=O)c3ccccc3)ccc2n1,-4%,-11%,47*,67*,-18%,-4%
COc1ccc(NC(=O)Nc2nnc(C(C)(C)C)s2)cc1,-1%,0%,23*,49*,-13%,8%
